Here are results for 6 compounds from PubChem BioAssay (NCI).

Test systems include NCI-H226 lung; NCI-H322M lung; HOP-62 NSCLC; NCI-H460 lung; NCI-H522 lung; A549/ATCC NSCLC; 786-0 renal; COLO 205 colon; DU-145 prostate; K-562 leukemia; MALME-3M melanoma; MDA-MB-231 breast; RXF 393 renal; SF-268 CNS; SF-295 CNS; SF-539 CNS; UACC-257 melanoma; M14 melanoma; HOP-92 NSCLC.
Holding throughout (assay): NCI-60 one-dose screen, 48 h (100 = growth as untreated, 0 = no growth, -100 = all killed)
What all share (conditions): 10 µM unless noted

Several values for one entry are separate records, joined by “and”; a condition that tells them apart may be missing. Equal entries are not always repeated. This is part of a sample that, as a whole, favours compounds with a hit. Of some 83,000 tested, about 20% had one in any assay.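 A percent growth of 40 corresponds to 60% growth inhibition; 0 means no net growth; -100 means all cells died. Active threshold: below 10.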 A structure can be active in one record and inactive in another. Activity calls are given as the source filed them.

`CN(C)c1ccc(/C=C(\C#N)c2ccccc2)cc1`: the growth is 92.4% (inactive) and 60.5% (inactive) and 73% (inactive) in the assay with NCI-H226 lung; 64% (inactive) and 57.1% (inactive) and 47.6% (inactive) in the assay on NCI-H322M lung; 48.3% (inactive) and 31.4% (inactive) and 36.6% (inactive) in the assay with HOP-62 NSCLC; 11.2% (inactive) and 20.8% (inactive) and 12.2% (inactive) in the assay on NCI-H460 lung; -50% (active) and 2.73% (active) and 5.2% (active) in the assay with NCI-H522 lung; 24.3% (inactive) and 31.2% (inactive) and 24.9% (inactive) in the assay with A549/ATCC NSCLC. Also, the growth was 44.7% (inactive) and 42.3% (inactive) and 45.6% (inactive) with 786-0 renal; -2% (active) and -7.08% (active) with COLO 205 colon; 15.7% (inactive) and 38.1% (inactive) in the assay with DU-145 prostate; 11.3% (inactive) and 14% (inactive) and 23.9% (inactive) in the assay with K-562 leukemia; 53.7% (inactive) and 51.2% (inactive) and 57.3% (inactive) in the assay with MALME-3M melanoma; 55.7% (inactive) and 50.3% (inactive) and 48.9% (inactive) in the assay on MDA-MB-231 breast. Moreover, the growth with RXF 393 renal is -6.38% (active) and -3.64% (active); in the assay on SF-268 CNS, 43.5% (inactive) and 61.1% (inactive) and 56% (inactive); in the assay with SF-295 CNS it was -18.9% (active) and 23.5% (inactive) and 17% (inactive); in the assay on SF-539 CNS, -2.9% (active) and -3.11% (active) and -13.1% (active); in the assay on UACC-257 melanoma, 20.1% (inactive) and 66.6% (inactive) and 56.6% (inactive); with M14 melanoma, 19.1% (inactive) and 30.2% (inactive) and 24% (inactive).

`Nc1ccn(C2OC(CO)C(O)C2O)c(=O)n1` (stereo unspecified): the growth with DU-145 prostate was 24% (inactive) and 12.2% (inactive) and 114% (inactive); in the assay with MDA-MB-231 breast, 110% (inactive) [middle of 4 runs]; in the assay on RXF 393 renal, 90.6% (inactive) and 33.4% (inactive) and 134% (inactive); in the assay on SF-268 CNS, 35.8% (inactive) and 41.2% (inactive) and 104% (inactive).

For `CC(C)CNC(=O)c1ccccc1C(=O)NC1(C(=O)NCC(C)C)CCCC1`, the growth in the assay with NCI-H322M lung was 112% (inactive) and 106% (inactive); with HOP-62 NSCLC, 102% (inactive) and 95.6% (inactive); with NCI-H460 lung it was 108% (inactive) and 113% (inactive); in the assay with NCI-H522 lung it was 95.9% (inactive); in the assay on A549/ATCC NSCLC, 95.7% (inactive) and 107% (inactive); in the assay with 786-0 renal it was 107% (inactive) and 99% (inactive). In addition, the growth in the assay with COLO 205 colon is 102% (inactive) and 121% (inactive); with DU-145 prostate, 111% (inactive) and 109% (inactive); in the assay on K-562 leukemia, 102% (inactive); in the assay on MALME-3M melanoma it was 125% (inactive); in the assay on MDA-MB-231 breast, 109% (inactive) and 105% (inactive); in the assay on RXF 393 renal it was 113% (inactive) and 130% (inactive). In addition, the growth is 104% (inactive) with SF-268 CNS; 111% (inactive) and 105% (inactive) in the assay with SF-295 CNS; 100% (inactive) in the assay with SF-539 CNS; 102% (inactive) and 106% (inactive) in the assay with UACC-257 melanoma; 108% (inactive) and 102% (inactive) in the assay with M14 melanoma.

With `COC(=O)/C=C/c1cc(O)c2c(c1)C(C(=O)OC)C(c1ccc(O)c(O)c1)O2` (stereo unspecified), the growth in the assay on NCI-H226 lung was 57.1% (inactive) and 39.7% (inactive); in the assay on NCI-H322M lung, 72.7% (inactive) and 55.8% (inactive); in the assay with HOP-62 NSCLC, 45.8% (inactive) and 37.5% (inactive); with NCI-H460 lung, 28% (inactive) and 17.7% (inactive); in the assay with HOP-92 NSCLC, 16.5% (inactive) and -0.331% (active); in the assay with NCI-H522 lung, 1.09% (active) and 0.933% (active). In addition, the growth in the assay with 786-0 renal was 17% (inactive) and 15% (inactive); in the assay on COLO 205 colon it was 58.5% (inactive) and 41% (inactive); in the assay with DU-145 prostate it was 11.7% (inactive) and 7.05% (active); in the assay on K-562 leukemia it was 9.16% (active) and 9.69% (active); in the assay on MALME-3M melanoma it was 72.1% (inactive) and 69% (inactive); in the assay with MDA-MB-231 breast, 13.5% (inactive) and 18% (inactive). Besides, the growth with RXF 393 renal was 55.9% (inactive) and 30% (inactive); in the assay with SF-268 CNS, 34.1% (inactive) and 28.5% (inactive); in the assay on SF-295 CNS it was 19.2% (inactive) and 22.4% (inactive); with SF-539 CNS, 5.8% (active) and 3.46% (active); with UACC-257 melanoma it was 62.4% (inactive) and 60.6% (inactive); with M14 melanoma it was 2.19% (active) and 6.67% (active).

Consider `CC(C)Oc1ccc2cc(-c3nn(CC4CCNCC4)c4ncnc(N)c34)ccc2c1`, for which the growth is 97.6% (inactive) and 63.7% (inactive) in the assay on NCI-H226 lung; 89.8% (inactive) and 53.9% (inactive) in the assay on NCI-H322M lung; 79.8% (inactive) and 53.2% (inactive) with HOP-62 NSCLC; 102% (inactive) and 15.8% (inactive) with NCI-H460 lung; 87.2% (inactive) and -28% (active) in the assay with NCI-H522 lung; 80.1% (inactive) and 16.9% (inactive) in the assay with A549/ATCC NSCLC. The growth with 786-0 renal is 89.3% (inactive) and -32.9% (active); in the assay on COLO 205 colon it was 74.4% (inactive) and -47.7% (active); with DU-145 prostate it was 107% (inactive) and 40.4% (inactive); in the assay with K-562 leukemia, 43.1% (inactive) and -68.4% (active); in the assay with MALME-3M melanoma, 73.7% (inactive) and -77.1% (active); in the assay on MDA-MB-231 breast, 60.5% (inactive) and -42.9% (active). Moreover, the growth with RXF 393 renal is 39.3% (inactive) and -73.3% (active); in the assay with SF-268 CNS it was 88.4% (inactive) and 1.08% (active); in the assay on SF-295 CNS it was 97.8% (inactive) and -54.6% (active); in the assay on SF-539 CNS, 73.1% (inactive) and -83.1% (active); with UACC-257 melanoma, -81.8% (active); in the assay with M14 melanoma it was 5.7% (active) and -84.7% (active).

Take `N=C1N=C(N)CS1`: the growth is 107% (inactive) in the assay with HOP-62 NSCLC; 103% (inactive) in the assay on NCI-H460 lung; 103% (inactive) in the assay on NCI-H522 lung; 96.6% (inactive) in the assay with A549/ATCC NSCLC; 103% (inactive) in the assay with 786-0 renal; 113% (inactive) in the assay with COLO 205 colon. Further, the growth in the assay with DU-145 prostate is 115% (inactive); in the assay with K-562 leukemia, 105% (inactive); in the assay with MALME-3M melanoma it was 114% (inactive); in the assay on MDA-MB-231 breast, 115% (inactive); in the assay with RXF 393 renal it was 99.4% (inactive); with SF-268 CNS, 107% (inactive). Moreover, the growth was 96.5% (inactive) in the assay on SF-295 CNS, 110% (inactive) in the assay on SF-539 CNS, 106% (inactive) in the assay on UACC-257 melanoma and 108% (inactive) in the assay on M14 melanoma.
